{
  "source": "PubChem BioAssay AID1489",
  "about": "(National Center for Advancing Translational Sciences (NCATS), 2009)",
  "note": "Records with an inconclusive call do not appear. A call without a number means that no potency is given here. Active and inactive are the calls of the source. The call rests on the fitted dose curve; in most records, active means well fitted antagonist curve with a large enough effect in the main read-out, with a control signal flat; inconclusive means small, poorly fitted or top-dose-only effect; inactive means no such curve, though single readings can be large or run the other way.",
  "data": [
    {"biological_target": "Neuropeptide S receptor (Homo sapiens) (UniProt Q6W5P4)", "sequence (Q6W5P4 whole entry, looked up)": "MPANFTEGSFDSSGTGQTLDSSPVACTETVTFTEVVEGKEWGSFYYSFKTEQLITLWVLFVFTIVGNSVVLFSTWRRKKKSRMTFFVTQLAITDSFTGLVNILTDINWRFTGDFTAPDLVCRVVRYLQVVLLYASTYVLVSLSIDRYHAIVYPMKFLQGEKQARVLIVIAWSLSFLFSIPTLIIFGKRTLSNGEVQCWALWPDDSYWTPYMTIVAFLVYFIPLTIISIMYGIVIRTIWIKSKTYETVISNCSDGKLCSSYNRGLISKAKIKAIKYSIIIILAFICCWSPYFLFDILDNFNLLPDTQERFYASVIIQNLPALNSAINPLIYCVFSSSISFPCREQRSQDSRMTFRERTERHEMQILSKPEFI", "experiment": "Confirmation Concentration-Response Assay for Antagonists of the Neuropeptide S Receptor: Calcium Signal Transduction", "conditions": "CHO-NPSR cells, NPS-induced calcium flux, FDSS; series mostly up to 19.3 µM", "excerpt": "NIH Chemical Genomics Center [NCGC] NIH Molecular Libraries Probe Production centers Network [MLPCN] MLPCN Grant: X01-DA026210-01 Assay Submitter (PI): Heilig, Markus Alexander NCGC Assay Overview: Neuropeptide S receptor (NPSR), previously known as GPR154, is a recently de-orphanized G protein coupled receptor. Its endogenous ligand is the 20 amino acids peptide Neuropeptide S (NPS). […] NPS and its receptor are found in various tissues. Specifically they are highly expressed in brain areas that have been implicated in modulation of arousal, stress and anxiety. Central administration of NPS in mice produces an unusual profile of activity by inducing wakefulness and arousal, while at the same time suppressing anxiety. Therefore, NPSR may represent a novel drug target for the treatment of sleep and anxiety disorders. To identify NPSR antagonists, we developed a cell-based assay with transfected NPS receptor. NPS can stimulate the production of cAMP as well as release intracellular calcium in Chinese hamster ovary cells stably expressing NPS receptor. This change in intracellular calcium can be detected using a calcium indicator dye on a calcium imaging plate reader system (FDSS).\nNCGC Assay Protocol Summary: A Chinese hamster ovary (CHO) cell line stably expressing the NPS receptor (CHO-NPSR) was obtained from Dr. Heilig lab at NIAAA and maintained in F-12 Kaighn's media (Invitrogen, Carlsbad, CA, 21127) supplemented with 10 % FBS, 100 units/ml penicillin, 100 ug/ml streptomycin and 250 ug/ml geneticin at 37C, 5% CO2 in a humidified atmosphere. Before the assay, aliquots of cells were frozen and stored at -135C. The assay was performed on a FDSS-7000 kinetic plate reader in 1536-well format. For both agonist (1-220s) and antagonist (221-400s) phases, the maximums of kinetic fluorescence responses were converted separately into text files using the instrument's software data export utility. Data for agonist response were normalized to the controls for basal activity (DMSO only) and 100% activation (NPS). […] AC50 values were determined from concentration-response data modeled with the standard Hill equation. NPS 1536-well FDSS assay protocol: (1) Frozen CHO-NPSR cells were thaw, washed once with fresh media and resuspended in F-12 Kaighn's media supplemented with 10 % FBS, 100 units/ml penicillin and 100 ug/ml streptomycin. Cells were plated at 3 ul/well (1200 cells) to black, clear-bottom, tissue-culture treated 1536-well plates, and then cultured at 37C, 5 % CO2 for 16 to 30 hours. (2) Add 3 ul of calcium dye (from High Performance PBX Calcium Assay Kit, BD Biosciences). The calcium dye was prepared according to the manufactory's instruction. (3) Incubation at 37C, 5 % CO2 for 60 to 120 min. (4) Load plates to FDSS-7000. The following steps were performed on FDSS-7000. (5) Record fluorescent background (Ex 480 nm, Em 520-560 nm) for 10 s. (6) Add 23 nl/well of compound in DMSO solution. The final titration for each compound was between 0.6 nM and 46 uM. Record agonist response for 210 s. (7) Add 2 ul of stimulation reagent (1X HBSS buffer, 0.1% BSA, 60 nM NPS). Record antagonist response for 140 s. Keywords: MLSMR, MLPCN, NIH Roadmap, qHTS, NCGC, NPS, Neuropeptide S Antagonists", "values": [
      {"smiles": "CN(C)c1ccc(N2CN=C3SCC(=O)N3C2)cc1", "Potency": "inactive"},
      {"smiles": "CC(C)Cc1nc(N2CCN(C(=O)c3ccccc3)CC2)c(C#N)c2c1CCC2", "Potency": "inactive"},
      {"smiles": "Cc1ccc(S(=O)(=O)Nc2ccccc2CNc2c(C)n(C)n(-c3ccccc3)c2=O)cc1", "Potency": "inactive"},
      {"smiles": "CCC(c1nnnn1C1CCCC1)N1CCN(c2ccccc2)CC1", "note": "(stereo not given)", "Potency": "inactive"},
      {"smiles": "Cc1ccc(S(=O)(=O)Nc2cccc3ncccc23)s1", "Potency": "3.16 µM (active)"},
      {"smiles": "O=C(COC(=O)c1ccccc1C(=O)c1ccc(Cl)c([N+](=O)[O-])c1)NC1CCCCCC1", "Potency": "4.47 µM (active)"},
      {"smiles": "CCSc1nc2c(c(=O)n1Cc1ccccc1)SC(C)C2", "note": "(stereo not given)", "Potency": "inactive"},
      {"smiles": "CC(=O)c1sc(-c2ccccc2)cc1NS(=O)(=O)c1ccccc1", "Potency": "inactive"},
      {"smiles": "O=C(O)C1CCN(c2nc(-c3ccccc3)nc3c2oc2ccccc23)CC1", "Potency": "inactive"},
      {"smiles": "N#Cc1cnn(-c2ncnc3sc4c(c23)CCCC4)c1N", "Potency": "inactive"},
      {"smiles": "Cc1cccc(-c2nnc(SCc3cc(=O)[nH]c4ccccc34)n2C)c1", "Potency": "inactive"},
      {"smiles": "Cc1nn(C(=O)c2cccs2)c(N)c1-c1ccccc1", "Potency": "inactive"},
      {"smiles": "COc1ccc(N(CC(=O)Nc2cccc(SC)c2)S(C)(=O)=O)cc1Cl", "Potency": "inactive"},
      {"smiles": "Nc1ccc(-c2nc3c(Cl)cc(N)cc3[nH]2)cc1", "Potency": "inactive"},
      {"smiles": "O=C(NCCCN1CCOCC1)c1cc2c(=O)[nH]c3ccccc3c2s1", "Potency": "inactive"},
      {"smiles": "C(=N\\Nc1nc(-c2ccccn2)nc2ccccc12)/c1ccccc1", "Potency": "inactive"},
      {"smiles": "Cc1cc2nc3ccc(=[N+](C)C)cc-3sc2cc1N", "Potency": "inactive"},
      {"smiles": "CC1(C)O[C@@H]2C[C@H]3[C@@H]4C[C@H](F)C5=CC(=O)CC[C@]5(C)[C@H]4[C@@H](O)C[C@]3(C)[C@]2(C(=O)CO)O1", "Potency": "inactive"},
      {"smiles": "Cc1cccnc1NC(=O)c1c(O)c2cccc3c2n(c1=O)CCC3", "Potency": "inactive"},
      {"smiles": "COc1cccc(N2CCN(c3ncnc4c3[nH]c3ccc(F)cc34)CC2C)c1", "note": "(stereo not given)", "Potency": "0.631 µM (active)"},
      {"smiles": "CCCN1C(=O)/C(=C\\C=C2/C=CN(CC)c3ccccc32)SC1=S", "Potency": "inactive"},
      {"smiles": "CN(C)c1ccc(N=Cc2ccco2)cc1", "Potency": "inactive"},
      {"smiles": "Cc1nnc(NC(=O)c2cccc(S(=O)(=O)N3CCc4ccccc43)c2)s1", "Potency": "inactive"},
      {"smiles": "CCCCOc1ccc(OCCCN2CCOCC2)cc1", "Potency": "inactive"},
      {"smiles": "CN(C)c1nc(=Nc2cccc(Cl)c2)ss1", "Potency": "inactive"},
      {"smiles": "COc1cccc2sc(Nc3nc(-c4ccccn4)cs3)nc12", "Potency": "3.16 µM (active)"},
      {"smiles": "Nn1c(COc2ccccc2)nnc1SCc1cc(=O)[nH]c2ccccc12", "Potency": "inactive"},
      {"smiles": "O=C(CSC1=NCCS1)Nc1ccnc2ccccc12", "Potency": "inactive"},
      {"smiles": "COc1ccc(N=C2S/C(=C\\c3ccc(N4CCOCC4)o3)C(=O)N2CCc2c[nH]c3ccccc23)cc1", "Potency": "2.24 µM (active)"},
      {"smiles": "COc1ccc(/C=C2\\CCCC3C2=NN(C(=O)c2ccco2)C3c2ccc(OC)c(OC)c2)cc1OC", "note": "(stereo not given)", "Potency": "inactive"},
      {"smiles": "CN(CC(=O)NCc1ccc(F)cc1)S(=O)(=O)c1cccc2nsnc12", "Potency": "inactive"},
      {"smiles": "Cc1ccc(Nc2cc(C)nn2-c2nc(C)cc(C)n2)cc1", "Potency": "inactive"},
      {"smiles": "CC1CCCc2sc3nc(N4CCN(CCO)CC4)n4ncnc4c3c21", "note": "(stereo not given)", "Potency": "inactive"},
      {"smiles": "N=C1c2ccccc2CN1c1ccc(N2CCOCC2)c(S(=O)(=O)Nc2ccc(Cl)cc2)c1", "Potency": "1.41 µM (active)"},
      {"smiles": "Cc1cc(OCC(=O)c2ccc(Br)cc2)ccc1N1C(=O)CCC1=O", "Potency": "inactive"},
      {"smiles": "CN(C)C(=S)N=Nc1[nH]c2ccccc2c1O", "Potency": "inactive"},
      {"smiles": "C(=C\\c1ccccc1)/C=N/N1CCN(c2ccccn2)CC1", "Potency": "inactive"},
      {"smiles": "COc1ccc(-c2cc(N)n(S(=O)(=O)c3c(F)c(F)c(F)c(F)c3F)n2)cc1OC", "Potency": "7.08 µM (active)"},
      {"smiles": "CCc1ccc2oc(-c3cc(N)cc(C)c3O)nc2c1", "Potency": "inactive"},
      {"smiles": "C=CCn1c(SCCN2C(=O)c3ccccc3C2=O)nc2scc(-c3ccccc3)c2c1=O", "Potency": "inactive"}
    ]}
  ]
}
